High-throughput results (PubChem)
Most compounds without a hit are left out; they make up all but 1.1% or so of the library.
HTR5A inv ag: HTR5A inverse agonism, opioid heterodimer counter-screen; HTR5A cell line, luminescence; inhibition, % at 9.3 µM; 0.083% of 340,000 active; in the data active = inhibition mostly above about 23%, no sharp cut-off; inactive = mostly below about 18%
Target sequence (P47898 whole entry, looked up): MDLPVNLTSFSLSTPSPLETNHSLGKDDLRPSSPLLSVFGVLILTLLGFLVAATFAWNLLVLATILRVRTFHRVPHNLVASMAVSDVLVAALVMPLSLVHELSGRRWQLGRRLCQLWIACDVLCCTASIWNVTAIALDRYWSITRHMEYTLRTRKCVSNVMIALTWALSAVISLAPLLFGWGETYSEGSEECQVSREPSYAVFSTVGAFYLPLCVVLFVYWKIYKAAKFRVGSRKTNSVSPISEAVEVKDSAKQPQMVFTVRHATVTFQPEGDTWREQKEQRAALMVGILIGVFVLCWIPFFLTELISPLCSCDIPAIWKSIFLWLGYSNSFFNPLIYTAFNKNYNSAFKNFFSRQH
OPRM1-OPRD1 inv: mu-delta opioid heterodimer inverse agonism. P35372+P41143. cell-based MOR-DOR heterodimer luminescence. inhibition, % at 9.3 µM. 0.21% of 340,000 active. AID 504357; in the data active = inhibition above about 22%, passing the limit was not always enough
HTR5A ag: HTR5A agonism, opioid heterodimer counter-screen | activation, % at 9.3 µM | HTR5A agonist assay, luminescence, cell-based | 0.61% of 340,000 active | P47898; in the data active = activation mostly above about 9.5%, no sharp cut-off; inactive = mostly below about 7.6%
MOR-DOR ag-1: agonists of human mu-delta opioid receptor heterodimerization; P35372+P41143; cells, OPRM1-OPRD1 heterodimerization, luminescence; activation, % at 9.3 µM; 0.3% of 340,000 active
MOR-DOR ag-2: promotes OPRM1-OPRD1 heterodimerization in HTR5A counter-screen. shares compounds with HTR5A ag. U2OS counter-screen cells, complementation luminescence, 3 h. activation, % at 9.3 µM. 13% of 800 active. AID 504913
HTR5A ag conf: confirmation of human HTR5A agonists | shares compounds with HTR5A ag | HTR5A agonist cell assay, luminescence | activation, % at 9.3 µM | 17% of 800 active; in the data active = activation above about 17%
Each line names hits and unclear results; the compound was inactive in the other large screens (follow-up assays come after a bar, where shown); ! = not confirmed by another sample. Cut-off read from the data, not from the text of the source, unless noted: active = activation above about 18%; inactive = the rest.

CN1CCc2c(sc(NC(=O)C3COc4ccccc4O3)c2C(N)=O)C1 (stereo not given)	HTR5A ag 17.4 | MOR-DOR ag-2 inactive | HTR5A ag conf 51.5
Cc1ccc(OCC(=O)N(C)CC(=O)Nc2ccc(Cl)c(C(F)(F)F)c2)c([N+](=O)[O-])n1	HTR5A ag 14.9 | MOR-DOR ag-2 inactive | HTR5A ag conf inactive
C=CCN(c1ccccc1)S(=O)(=O)c1cccc(C(=O)N2CCCC2)c1	HTR5A ag 15.1 | MOR-DOR ag-2 46.9 | HTR5A ag conf inactive
Cc1ccc(C(=O)N/C(=C\c2cccs2)C(=O)NCCc2c[nH]c3ccccc23)cc1	HTR5A ag 15.2 | MOR-DOR ag-2 19.9 | HTR5A ag conf inactive
CCCn1cnc2c1c(=O)n(CCCCC(C)=O)c(=O)n2C	none
CCCN(CCC)Cc1cc(=O)oc2cc3c(cc12)CCC3	none
Cc1oc(-c2ccc(Cl)cc2)nc1CN1CCC(C(=O)N2CCN(Cc3ccccc3)CC2)CC1	HTR5A ag 15.5 | MOR-DOR ag-2 inactive | HTR5A ag conf inactive
COc1ccc(S(=O)(=O)Nc2cccc3c2O[C@H](CN(C)C)[C@@H](C)CN([C@H](C)CO)C3=O)cc1	none
CS(=O)(=O)N(CCCC(=O)N1CCCCCC1)c1cccc(Cl)c1	none
O=C(COC(=O)c1ccccc1Cl)NC1CCCCCC1	none
COc1ccc(/C=N\NC(=O)c2cc(O)c(O)c(O)c2)cc1COc1ccc(C(=O)OCC(C)C)cc1	none
Fc1ccc(C(c2nnnn2C2CCCC2)N2CCN(Cc3ccccc3)CC2)cc1 (stereo not given)	HTR5A ag 18.0 | MOR-DOR ag-2 inactive | HTR5A ag conf inactive
CN(CC(=O)NC1CCN(Cc2ccccc2)CC1)S(=O)(=O)c1ccc(Cl)cc1	none
C[C@H](CO)N1C[C@H](C)[C@@H](CN(C)C(=O)Nc2ccccc2)Oc2c(NC(=O)NC3CCCCC3)cccc2C1=O	none
COCCCNC(=O)c1cc(S(=O)(=O)NCCCN2CCCC2=O)ccc1Cl	none
O=C(CC1C(=O)NCCN1Cc1ccccn1)NCCc1ccccc1F (stereo not given)	none
Cc1cc(C(=O)COC(=O)C2=COCCO2)c(C)n1-c1cccc(F)c1	HTR5A ag 15.7 | MOR-DOR ag-2 inactive | HTR5A ag conf inactive
C/C(=N\NS(=O)(=O)c1ccc(C)c([N+](=O)[O-])c1)c1cc2ccccc2o1	HTR5A ag 27.1 | MOR-DOR ag-2 18.9 | HTR5A ag conf inactive
Cc1onc(-c2ccccc2)c1C(=O)N/N=C/c1ccc([N+](=O)[O-])c(O)c1	HTR5A ag 20.3 | MOR-DOR ag-2 inactive | HTR5A ag conf inactive
CCOC(=O)/C(C#N)=C/Nc1ccccc1OC	HTR5A ag 16.7 | MOR-DOR ag-2 inactive | HTR5A ag conf inactive
CC(=O)Nc1ccc(NC(=O)C(C)Sc2nnc(C3CC3)n2-c2ccccc2)cc1 (stereo not given)	none
CCc1ccc(C2NC(=S)NC3=C2C(=O)N(c2ccccc2OC)C(c2ccc(CC)cc2)N3)cc1 (stereo not given)	HTR5A ag 21.6 | MOR-DOR ag-2 inactive | HTR5A ag conf inactive
Cc1cc(/C=C(\C#N)C(=O)NCCc2c[nH]c3ccccc23)c(C)n1C	HTR5A ag 66.2 | MOR-DOR ag-2 inactive | HTR5A ag conf inactive
CCN1CCc2c(sc(NC(=O)Cc3ccccc3)c2C(N)=O)C1	none
COc1ccc(C2=NN(C(=O)CSc3ncccn3)C(c3ccc(C)cc3)C2)cc1 (stereo not given)	none
COc1ccc(OCc2n(CC(=O)OC3CC(C)CCC3C(C)C)c3ccccc3[n+]2C)cc1 (stereo not given)	HTR5A ag 21.4 | MOR-DOR ag-2 inactive | HTR5A ag conf inactive
O=C(Cc1ccccc1)NC(CSSCC(NC(=O)Cc1ccccc1)C(=O)O)C(=O)O (stereo not given)	none
Cc1cc(C(=O)COC(=O)C2=COCCO2)c(C)n1-c1ccc2c(c1)OCO2	none
Cc1ccc(S(=O)(=O)N(Cc2c(F)cccc2Cl)C(=O)N2CCN(C)CC2)cc1	none
O=C1C(Cl)=C(N2CCOCC2)C(=O)N1c1cccc(C(F)(F)F)c1	HTR5A ag 14.5 | MOR-DOR ag-2 inactive | HTR5A ag conf inactive
COc1ccc(/C=N/Nc2nn3cnnc3c3ccccc23)cc1	none
O=C(Nc1cccc(S(=O)(=O)NC2=NCCC2)c1)c1cc(=O)[nH]c2ccccc12	none
CC(C)(C)NC(=O)NC(=O)COC(=O)c1cccc(F)c1	none
CCn1c2ccccc2c2cc(NC(=O)CSc3nnc(-c4ccc(OC)cc4)n3N)ccc21	HTR5A ag 19.4 | MOR-DOR ag-2 inactive | HTR5A ag conf inactive
O/C(=C\c1ccc2ccccc2n1)c1ccc(O)cc1O	none
O=C(NCc1ccc2c(c1)OCO2)c1cnc2n(c1=O)CCS2	HTR5A ag 18.9 | MOR-DOR ag-2 inactive | HTR5A ag conf inactive
O=C(NCCc1ccc(Cl)cc1)C1CCC(=O)N1Cc1ccc(F)cc1 (stereo not given)	HTR5A ag 16.6 | MOR-DOR ag-2 inactive | HTR5A ag conf inactive
CCOc1cccc2sc(N(CCCN(C)C)C(=O)c3ccc(S(=O)(=O)N(CC)Cc4ccccc4)cc3)nc12	none
COc1ccc(C(=O)NCC(c2cccs2)N2CCc3ccccc32)cc1OC (stereo not given)	none
CCC(C)(C)c1ccc(OCCCC[n+]2cccc(C)c2C)c(C(C)(C)CC)c1	HTR5A ag 21.0 | MOR-DOR ag-2 inactive | HTR5A ag conf inactive
O=C(Cc1ccc(Br)cc1)NCCc1ccc(Cl)cc1Cl	HTR5A ag 16.1 | MOR-DOR ag-2 inactive | HTR5A ag conf inactive
CCOC(=O)C(=O)/C(C#N)=C/Nc1ccccc1	none
COC(=O)[C@@H]1C[C@H]1[C@@H](NS(=O)(=O)c1ccccc1)c1ccccc1	none
CC(C(=O)NC1C=CS(=O)(=O)C1)N1C(=O)/C(=C/c2cccc(Cl)c2)SC1=S (stereo not given)	HTR5A ag 14.7 | MOR-DOR ag-2 38.3 | HTR5A ag conf inactive
CCn1c(N2CCN(C(=S)NCC(C)C)CC2)nc2ccccc21	none
CCn1c(N2CCN(C(=S)NCCc3ccccc3)CC2)nc2ccccc21	HTR5A ag 30.9 | MOR-DOR ag-2 inactive | HTR5A ag conf 29.7
O=C(O)c1cc(-c2ccco2)nc2ccc(Br)cc12	HTR5A ag 18.3! | MOR-DOR ag-2 41.8 | HTR5A ag conf inactive
COc1cc2c(cc1NC(=O)CN1CCN(S(=O)(=O)c3ccc(C)cc3)CC1)oc1ccccc12	HTR5A ag 14.6 | MOR-DOR ag-2 218.3 | HTR5A ag conf inactive
O=C(COc1cccc2ccccc12)Nc1ccc(Cl)cc1C(=O)O	HTR5A ag 44.9 | MOR-DOR ag-2 inactive | HTR5A ag conf 46.0
Cc1ccc(OCCOC(=O)Cn2nc(C)c([N+](=O)[O-])c2C)cc1	none
CN1CCN(S(=O)(=O)c2ccc(N(C)Cc3ccc(OC(F)F)cc3)c([N+](=O)[O-])c2)CC1	none
Cc1nn(CC(=O)N2CCC(C)CC2)c(=O)c2nn(-c3ccccc3)c(C)c12	none
COc1cc2nc(N(CCCN(C)C)C(=O)c3ccc(S(=O)(=O)N4CCc5ccccc5C4)cc3)sc2cc1OC	none
C=CCN=C(NC#N)SCC(=O)NC(C)(C)C	HTR5A ag 17.1 | MOR-DOR ag-2 20.0 | HTR5A ag conf inactive
O=C1OC(c2ccccc2)(c2ccc(O)cc2)c2ccccc21 (stereo not given)	HTR5A ag 22.4 | MOR-DOR ag-2 inactive | HTR5A ag conf inactive
